Assay [1] relates to Plasmodium falciparum Sir2 (PF13_0152, Sir2A). Briefly: Plasmodium falciparum Sir2A binding compounds – biochemical, small-molecule microarray, 635 nm fluorescence, primary screen (AID 1098).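 Further: score merges spot fluorescence intensity with its signal-to-noise ratio.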 The settings on record: fluorescence 635 nm, higher = more signal.
Assay [2] in a line: probe aDKK1 binding to arrayed compounds – biochemical, biotinylated probe, 635/667 nm fluorescence, primary screen (AID 1099).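 Further: score merges 667nm spot fluorescence with signal to noise across triplicate slides.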 The settings on record: small-molecule microarray, higher = more signal.
Assay [3] can be described thus: probe aCHRDL2 binding to arrayed compounds – biochemical, biotinylated probe, 635/667 nm fluorescence, primary screen (AID 1100). The settings on record: small-molecule microarray, higher = more signal.
Assay [4] in a line: change in splice reporter luminescence, either direction, cell-based, HEK293, spliceosome inhibition project, primary screen (AID 1101).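 Further: HEK293 cells carrying a splicing-competent luciferase reporter gene; test concentration not given here.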 Particulars: HEK293 splicing luciferase reporter, 24 h, higher = more signal, called active from +8 up or from −8 down. On the technique in general: A reporter such as luciferase makes a cellular process visible.
Assay [5] addresses Fibroblast growth factor 10 (Homo sapiens) (UniProt O15520). The assay can be described thus: compounds binding fibroblast growth factor 10 – biochemical, small-molecule microarray, 635 nm fluorescence, primary screen (AID 1102). Particulars: FGF10 binding, fluorescence 635 nm, higher = more signal.
Assay [6] deals with glycogen synthase kinase-3 (GSK3A per assay name; protocol says GSK3B). The assay can be described thus: compounds binding glycogen synthase kinase-3 – biochemical, small-molecule microarray, 635 nm fluorescence, GSK3A, primary screen (AID 1103). Further: the record names both GSK3A and GSK3B. Particulars: fluorescence 635 nm, higher = more signal.
In assay [7] the target is Epidermal growth factor receptor (Homo sapiens) (UniProt P00533). Briefly: compounds binding epidermal growth factor receptor – biochemical, small-molecule microarray, 635 nm fluorescence, primary screen (AID 1104).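 Further: score merges 667 nm emission intensity with spot signal to noise over triplicate slides.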 Particulars: EGFR binding, higher = more signal.
Sequence of Epidermal growth factor receptor (Homo sapiens) (P00533 whole entry, looked up): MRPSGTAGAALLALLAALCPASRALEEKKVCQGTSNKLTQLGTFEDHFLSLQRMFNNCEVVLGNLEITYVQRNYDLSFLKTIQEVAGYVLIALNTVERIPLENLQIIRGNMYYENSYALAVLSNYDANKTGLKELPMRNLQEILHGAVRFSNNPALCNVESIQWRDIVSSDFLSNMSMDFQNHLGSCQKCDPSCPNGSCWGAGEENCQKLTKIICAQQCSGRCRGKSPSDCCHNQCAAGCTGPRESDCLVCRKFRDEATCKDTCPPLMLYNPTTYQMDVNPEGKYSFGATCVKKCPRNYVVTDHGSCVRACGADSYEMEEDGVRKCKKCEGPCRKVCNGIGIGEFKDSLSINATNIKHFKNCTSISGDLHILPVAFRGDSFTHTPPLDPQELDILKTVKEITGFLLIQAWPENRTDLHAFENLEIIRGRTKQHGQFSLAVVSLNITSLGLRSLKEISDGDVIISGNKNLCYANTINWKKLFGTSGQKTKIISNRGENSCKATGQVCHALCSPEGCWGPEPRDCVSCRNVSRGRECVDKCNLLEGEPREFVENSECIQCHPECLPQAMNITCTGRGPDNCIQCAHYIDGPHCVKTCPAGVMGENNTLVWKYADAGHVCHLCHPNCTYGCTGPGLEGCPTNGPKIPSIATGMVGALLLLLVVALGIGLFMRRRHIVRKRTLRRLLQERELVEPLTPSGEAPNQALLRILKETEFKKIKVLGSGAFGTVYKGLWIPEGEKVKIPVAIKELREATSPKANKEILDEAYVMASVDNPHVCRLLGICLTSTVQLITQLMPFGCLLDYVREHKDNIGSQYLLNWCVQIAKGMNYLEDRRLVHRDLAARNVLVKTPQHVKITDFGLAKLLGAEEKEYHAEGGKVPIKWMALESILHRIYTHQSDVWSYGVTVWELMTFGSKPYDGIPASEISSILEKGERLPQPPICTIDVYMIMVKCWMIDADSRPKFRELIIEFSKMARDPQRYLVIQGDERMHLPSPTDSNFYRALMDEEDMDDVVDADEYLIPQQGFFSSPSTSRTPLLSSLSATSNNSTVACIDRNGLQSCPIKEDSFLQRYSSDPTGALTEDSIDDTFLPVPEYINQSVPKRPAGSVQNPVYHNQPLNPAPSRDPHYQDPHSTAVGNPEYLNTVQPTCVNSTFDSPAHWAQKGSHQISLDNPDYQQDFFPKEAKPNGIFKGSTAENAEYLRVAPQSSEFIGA
Assay [8] addresses Follistatin-related protein 3 (Homo sapiens) (UniProt O95633). The assay can be described thus: compounds binding follistatin-related protein 3 – biochemical, small-molecule microarray, 635 nm fluorescence, primary screen (AID 1105).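 Further: score merges emission near 667 nm and signal to noise per printed spot across three slides.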 The settings on record: FSTL3 binding, higher = more signal.
Assay [9] has as its target Dickkopf-related protein 1 (Homo sapiens) (UniProt O94907). The assay can be described thus: small molecules binding DKK1 protein – biochemical, small-molecule microarray, 635 nm fluorescence scan, primary screen (AID 1106).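 Further: score merges emission near 667 nm with signal to noise over three replicate slides.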 The settings on record: higher = more signal.
The test system of assay [10] is Inhibin beta A chain (activin A). The assay can be described thus: small molecules binding activin A – biochemical, small-molecule microarray, 635 nm fluorescence scan, primary screen (AID 1107).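 Further: mouse activin A protein probed at 4.33 µg/mL on printed slides; score merges bound-protein fluorescence near 667 nm with spot signal-to-noise.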 The settings on record: INHBA, higher = more signal.
Assay [11] concerns Human papillomavirus type 1a protein E7 (residues 44-93). The assay can be described thus: small molecules binding HPV E7 44-93 – biochemical, small-molecule microarray, residues 44-93, 635 nm fluorescence, primary screen (AID 1108).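 Further: E7 fragment applied at 1 µg/mL in TBST for 1 h at 4 C; score combines spot fluorescence with its signal to noise ratio.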 Particulars: fluorescence 635 nm, higher = more signal.
Assay [12] can be described thus: hepatitis C replication reporter changes, two-sided – Huh7 cells, luciferase reporter, HCV replication inhibitor project, primary screen (AID 1109).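 Further: huh7 hepatoma cells harbouring a luciferase neomycin HCV replicon reporter; luciferase luminescence as measure of HCV replicon replication; test concentration not given here.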 The settings on record: Huh7 HCV replicon luciferase reporter, 48 h; higher = more signal.
Assay [13] has as its target Left-right determination factor 2 (Homo sapiens) (UniProt O00292). The assay can be described thus: small molecules binding LEFTY2 protein – biochemical, small-molecule microarray, 635 nm fluorescence scan, primary screen (AID 1110). The settings on record: higher = more signal.
Assay [14] has as its target Calmodulin-1 (Homo sapiens) (UniProt P0DP23). Briefly: small molecules binding calmodulin-1 with EGTA – biochemical, small-molecule microarray, Cy5-labelled CALM1, profiling panel (AID 1111).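 Further: labelled calmodulin applied in Tris saline Tween buffer holding calcium plus EGTA and DTT.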 Particulars: Cy5-CALM1 binding fluorescence, higher = more signal.
The target is the same in assay [15]. Briefly: small molecules binding Ca-loaded calmodulin-1 – biochemical, small-molecule microarray, Cy5-labelled CALM1, plus calcium, artefact control for SMM control-protein annotation, profiling panel (AID 1112).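 Further: score merges spot fluorescence with signal to noise from triplicate slides.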 The settings on record: Cy5-CALM1 binding fluorescence, higher = more signal.
A short description of assay [16]: probe aWnt5a binding to arrayed compounds – biochemical, biotinylated probe, 635/667 nm fluorescence, primary screen (AID 1113).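 Further: score merges 667 nm fluorescence intensity with signal-to-noise per printed feature.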 Particulars: small-molecule microarray, higher = more signal.
Assay [17] in a line: probe aShh binding to arrayed compounds – biochemical, biotinylated probe, 635/667 nm fluorescence, primary screen (AID 1114).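 Further: probe is biotin-labelled aShh protein from a stem cell growth factor screen; measures binding of labelled protein to compounds printed on the slide; score merges feature fluorescence at 667 nm with signal-to-noise.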 Particulars: small-molecule microarray, higher = more signal.
Assay [18] in a line: probe aNog binding to arrayed compounds – biochemical, biotinylated probe, 635/667 nm fluorescence, primary screen (AID 1115).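 Further: probe is biotinylated aNog protein used at 0.15 µg/mL for 1 h at 4 C; z-score combines 667 nm fluorescence of each spot with its signal to noise.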 The settings on record: small-molecule microarray, higher = more signal.
Assay [19] has as its target Torsin-1A-interacting protein 1 (Homo sapiens) (UniProt Q5JTV8). The assay can be described thus: compound microarray binding of lysate hLAP1 – cell lysate, small-molecule microarray, COS7 lysate, 635/667 nm fluorescence, primary screen (AID 1116). Particulars: 635 nm fluorescence, higher = more signal.
The target of assay [20] is Alpha-bungarotoxin (Bungarus multicinctus) (UniProt P60615). Briefly: compounds binding labelled alpha-BTX control protein – biochemical, small-molecule microarray, Alexa647 label, 635/667 nm fluorescence, artefact control for SMM control protein annotation, profiling panel (AID 1117). The settings on record: alpha-BTX-A647 binding fluorescence, higher = more signal.
Sequence of Alpha-bungarotoxin (Bungarus multicinctus) (P60615 whole entry, looked up): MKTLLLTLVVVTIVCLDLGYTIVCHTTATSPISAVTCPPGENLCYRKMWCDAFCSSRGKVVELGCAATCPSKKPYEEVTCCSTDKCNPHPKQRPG

Molecules are shown by their SMILES. Calls of active or inactive are those of the source.

Sequence of Fibroblast growth factor 10 (Homo sapiens) (O15520 whole entry, looked up): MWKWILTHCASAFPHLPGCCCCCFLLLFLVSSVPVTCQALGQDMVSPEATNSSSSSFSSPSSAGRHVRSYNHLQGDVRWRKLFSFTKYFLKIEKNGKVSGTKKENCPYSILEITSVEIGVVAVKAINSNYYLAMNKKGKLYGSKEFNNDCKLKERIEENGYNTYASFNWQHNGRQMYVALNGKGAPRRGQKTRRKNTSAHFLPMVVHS
Sequence of Torsin-1A-interacting protein 1 (Homo sapiens) (Q5JTV8 whole entry, looked up): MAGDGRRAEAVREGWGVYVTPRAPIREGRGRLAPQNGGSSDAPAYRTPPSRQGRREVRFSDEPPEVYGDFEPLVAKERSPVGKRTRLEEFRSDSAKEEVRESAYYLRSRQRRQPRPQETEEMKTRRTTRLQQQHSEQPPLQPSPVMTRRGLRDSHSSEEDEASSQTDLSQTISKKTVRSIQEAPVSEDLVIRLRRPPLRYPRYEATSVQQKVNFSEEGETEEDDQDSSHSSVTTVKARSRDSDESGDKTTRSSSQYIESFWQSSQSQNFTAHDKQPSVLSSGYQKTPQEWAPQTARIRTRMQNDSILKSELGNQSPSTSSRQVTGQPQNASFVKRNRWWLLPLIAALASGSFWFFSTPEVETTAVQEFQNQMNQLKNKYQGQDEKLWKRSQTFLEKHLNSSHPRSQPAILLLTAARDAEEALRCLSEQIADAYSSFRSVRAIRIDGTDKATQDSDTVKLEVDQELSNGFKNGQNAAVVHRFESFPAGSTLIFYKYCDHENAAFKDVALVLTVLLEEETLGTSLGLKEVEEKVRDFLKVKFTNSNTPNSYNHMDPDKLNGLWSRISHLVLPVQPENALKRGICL
Sequence of Dickkopf-related protein 1 (Homo sapiens) (O94907 whole entry, looked up): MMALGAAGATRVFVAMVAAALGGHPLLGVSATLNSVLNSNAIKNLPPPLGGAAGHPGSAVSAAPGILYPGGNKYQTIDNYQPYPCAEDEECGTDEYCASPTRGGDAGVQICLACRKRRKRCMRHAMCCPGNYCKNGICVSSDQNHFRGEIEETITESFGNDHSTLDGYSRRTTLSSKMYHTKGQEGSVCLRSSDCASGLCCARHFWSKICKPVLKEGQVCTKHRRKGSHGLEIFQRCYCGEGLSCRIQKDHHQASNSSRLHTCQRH
Sequence of Follistatin-related protein 3 (Homo sapiens) (O95633 whole entry, looked up): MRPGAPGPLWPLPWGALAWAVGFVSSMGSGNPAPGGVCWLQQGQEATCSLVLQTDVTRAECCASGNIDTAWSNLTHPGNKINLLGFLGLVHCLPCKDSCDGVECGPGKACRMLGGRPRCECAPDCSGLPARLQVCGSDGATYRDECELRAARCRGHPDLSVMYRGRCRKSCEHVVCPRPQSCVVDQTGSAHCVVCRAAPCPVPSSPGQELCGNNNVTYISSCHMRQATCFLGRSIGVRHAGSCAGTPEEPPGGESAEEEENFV
Sequence of Left-right determination factor 2 (Homo sapiens) (O00292 whole entry, looked up): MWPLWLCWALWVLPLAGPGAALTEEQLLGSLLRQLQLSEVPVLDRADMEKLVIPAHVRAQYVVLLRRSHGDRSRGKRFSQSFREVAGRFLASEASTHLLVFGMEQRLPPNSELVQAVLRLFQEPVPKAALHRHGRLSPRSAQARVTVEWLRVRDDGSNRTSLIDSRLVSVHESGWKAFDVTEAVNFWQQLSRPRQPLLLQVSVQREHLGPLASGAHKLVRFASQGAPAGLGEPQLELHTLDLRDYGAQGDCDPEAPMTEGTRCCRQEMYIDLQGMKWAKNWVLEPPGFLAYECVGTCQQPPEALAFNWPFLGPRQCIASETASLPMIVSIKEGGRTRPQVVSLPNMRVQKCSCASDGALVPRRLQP

For `NCCCCCCNC(=O)[C@@H]1C[C@@H]2C(=O)N[C@@H](CCCCN)C(=O)N2[C@@H]1c1cccc(OCCO)c1`, the composite z-score came to 1.85 in assay [1]; 0.772 in assay [2]; 1.14 in assay [3]; 0.243 in assay [5]; 0.543 in assay [6]; 0.412 in assay [7]. For the same compound, the composite z-score in assay [8] amounted to 0.171; in assay [9], 1.64; in [10] it was 0.702; in assay [11], 1.32; in assay [13] it was 1.1; in assay [14] it was 1.02. The composite z-score was 1.2 in assay [15]; 0.188 in [16]; 1.05 in [17]; 2.03 in assay [18]; 0.882 in [19]; 0.933 in assay [20]. Further, the z-score is -0.615 (inactive) in assay [4] and -0.661 in assay [12].
For the compound `COc1ccc(CCN2C(=O)[C@@]3(Cc4ccccc42)c2ccccc2C(=O)N(Cc2ccccc2OC)[C@H]3c2ccc(CO)cc2)cc1`, the composite z-score in [1] was 0.9; in [2] it was 0.533; in assay [3] it was 0.406; in assay [5] it was -0.783; in [6], -0.49; in assay [7], -0.951. In addition, the composite z-score was -1.14 in assay [8]; -1.33 in [9]; 0.359 in assay [10]; -0.131 in assay [11]; -1.03 in assay [13]; 0.0678 in assay [14]. For the same compound, the composite z-score in [15] was 0.466; in assay [16] it was -0.1; in assay [17], -0.155; in assay [18] it was 0.898; in assay [19], -0.119; in assay [20] it was -0.749. Further, the z-score is -0.942 (inactive) in assay [4] and -0.601 in [12].
In the case of `COc1ccc(-c2nc(-c3ccccc3)c3c(c2C)CO[Si]3(C(C)C)C(C)C)cn1`, the composite z-score in assay [1] was -0.18; in assay [2], -0.0958; in [3], -0.505; in [5], 0.984; in assay [6], 0.729; in assay [7], -0.0277. In addition, the composite z-score in [8] is 0.446; in assay [9], 0.125; in [10], 0.468; in assay [11], 0.107; in assay [13], 0.372; in assay [14] it was -0.461. The composite z-score is -0.309 in assay [15]; -0.0405 in [16]; 0.0278 in assay [17]; -0.294 in assay [18]; 0.104 in [19]; 0.397 in assay [20]. Also, the z-score in assay [4] was 0.0313 (inactive); in assay [12], -1.05.
Regarding `C=CCN1C(=O)[C@@]2(CCS(=O)(=O)c3ccccc3)N=C(c3ccc(OCCCO)cc3)O[C@H]2c2ccccc21`, the composite z-score in assay [1] is 1.32; in assay [2], 0.331; in assay [3] it was 0.482; in assay [5] it was 0.69; in assay [6] it was 1.33; in assay [7], 0.958. For the same compound, the composite z-score is 1.14 in assay [8]; 0.822 in assay [9]; 1.18 in assay [10]; 1.42 in assay [11]; 0.876 in [13]; 1.94 in assay [14]. For the same compound, the composite z-score in [15] is -0.313; in [16], 0.0215; in assay [17], -0.304; in assay [18] it was 0.906; in assay [19] it was 0.791; in [20], 1.22. Further, the z-score in [4] is 0.095 (inactive); in assay [12] it was -1.97.
Turning to `O=C1C[C@@](C(=O)NCCN2CCOCC2)(c2ccc([N+](=O)[O-])cc2)[C@@H](c2ccc(CO)cc2I)N1C1CCCCC1`, the composite z-score is 0.979 in assay [1]; -0.0973 in assay [2]; -0.0907 in [3]; 0.76 in [5]; 1.15 in assay [6]; 0.593 in assay [7]. In addition, the composite z-score is 0.926 in assay [8]; 0.397 in assay [9]; 0.454 in [10]; 1.18 in assay [11]; 0.369 in [13]; -0.413 in assay [14]. Moreover, the composite z-score was -0.173 in [15]; -0.0445 in [16]; 0.0611 in [17]; 0.079 in [18]; 0.646 in [19]; 1.43 in assay [20]. For the same compound, the z-score is -0.131 (inactive) in assay [4] and -2.66 in [12].
As for `CCOC(=O)C[C@H]1[C@H](OC(=O)c2cc3ccccc3oc2=O)[C@@H](NC(=O)c2ccc(-c3ccccc3)cc2)c2cc(OCCCO)ccc2N1C(=O)c1ccccc1`, the composite z-score in assay [1] is 1.17; in assay [2], -0.24; in [3], -0.466; in assay [5], 1.02; in [6], 1.04; in assay [7] it was 0.613. Moreover, the composite z-score amounted to 1.05 in assay [8]; 1.22 in assay [9]; 0.479 in [10]; 1.4 in assay [11]; 1.16 in assay [13]; 0.536 in assay [14]. Besides, the composite z-score in assay [15] was -0.15; in [16], -0.0203; in assay [17], 0.199; in [18] it was 0.161; in [19], 0.959; in assay [20], 0.727. For the same compound, the figures for the z-score in assay [4] and in assay [12] were -1.38 (inactive) and -0.659, respectively.

These data come from PubChem BioAssay.
